A selection: hits, their analogues and other compounds. The true share with any hit is near 0.93%.
CIT2-GFP yeast: modulators of CIT2-GFP expression in yeast, primary screen, S. cerevisiae, GFP fusion, multiplex flow cytometry, MLPCN library; S. cerevisiae CIT2-GFP strain, 3 h; 100 means same as DMSO wells; GFP response vs DMSO, % at 10 µM; 320,000 compounds, 0.065% hits;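 active means GFP response relative to DMSO above a set limit, near the screen mean plus 3 SD, cut at about 150% in these data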;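 further: ratio of well median GFP fluorescence to mean of DMSO wells on the plate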
RPL19A TOR yeast: RPL19A-GFP expression modulators in yeast, primary screen, cell-based, S. cerevisiae, multiplex flow cytometry, MLPCN. S. cerevisiae RPL19A-GFP strain, 3 h; hits give low values. percent response vs DMSO, % at 10 µM. 330,000 compounds, 0.3% hits;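 active means percent response vs DMSO below 50%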;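 further: median channel GFP fluorescence of the barcoded RPL19A-GFP strain; lower means less RPL19A-GFP as with rapamycin TOR inhibition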
MEP2 TOR yeast: modulators of MEP2-GFP levels in yeast, primary screen, S. cerevisiae, multiplex flow cytometry, MLPCN library; S. cerevisiae MEP2-GFP strain, 3 h; 100% = DMSO control level; 330,000 compounds, 0.51% hits; GFP response vs DMSO, % at 10 µM;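 active means GFP response versus DMSO above a set limit, roughly screen mean plus 3 SD, cut at about 180% in these data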;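 further: median GFP fluorescence of the barcode-gated MEP2-GFP cells per well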
LAP4 TOR yeast: modulators of LAP4-GFP expression in yeast, primary screen, S. cerevisiae, multiplex flow cytometry, MLPCN library; GFP response vs DMSO, % at 10 µM; 320,000 compounds, 0.34% hits; AID 2023, 2009; 3 h; median GFP as percent of DMSO wells;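 active means GFP response vs DMSO above a set limit, about the screen mean plus 3 SD, cut at about 150% in these data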
AGP1-GFP MLPCN: modulators of AGP1-GFP expression in yeast TOR pathway, primary screen, cell-based, multiplex flow cytometry, S. cerevisiae, MLPCN library. GFP response vs DMSO, % at 10 µM. 3 h; GFP as percent of DMSO wells. 320,000 compounds, 0.02% hits;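 active means GFP response relative to DMSO above a set limit, near screen average plus 3 SD, cut at about 150% in these data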;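 further: median GFP channel fluorescence of the gated AGP1 strain per well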
LAP4-GFP pick2: LAP4-GFP expression modulators in yeast, confirmation, cell-based, second cherry pick, flow cytometry; shares compounds with LAP4 TOR yeast; S. cerevisiae LAP4-GFP strain, 3 h; GFP response vs DMSO, % at 10 µM; 590 compounds, 20% hits;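 active means GFP signal as percent of the solvent control above about 150%, meaning raised reporter expression, limit read from the data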
MEP2-GFP pick2: modulators of MEP2-GFP levels in yeast, confirmation, S. cerevisiae, flow cytometry GFP, second cherry picks. shares compounds with LAP4 TOR yeast. S. cerevisiae MEP2-GFP strain, 3 h. GFP response vs DMSO, % at 10 µM. 590 compounds, 10% hits. AID 2622, 2010;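 active means GFP signal above 150% of the solvent control wells, that is a rise of more than half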;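 further: median channel GFP fluorescence of all gated yeast cells per well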
RPL19A GFP CP2: RPL19A-GFP modulators in TOR pathway yeast, confirmation, cell-based, S. cerevisiae, flow cytometry, second cherry pick; 590 compounds, 3% hits; AID 2623, 2010; S. cerevisiae RPL19A-GFP strain, 3 h; hits give low values; 100% means same as DMSO wells; GFP response vs DMSO, % at 10 µM; shares compounds with LAP4 TOR yeast;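 active means under 65% GFP response relative to DMSO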;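 further: median GFP channel fluorescence per well over the all cells gate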
CIT2 GFP CP2: modulators of CIT2-GFP expression in yeast, confirmation, flow cytometry, second cherry pick, single plex; GFP response vs DMSO, % at 10 µM; shares compounds with LAP4 TOR yeast; S. cerevisiae CIT2-GFP strain, 3 h; DMSO control wells read 100%; 590 compounds, 8% hits;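 active means GFP response vs DMSO above about 150%, limit read from the data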;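 further: median green fluorescence per well over all gated yeast cells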
AGP1-GFP pick2: AGP1-GFP expression modulators, hit retest, confirmation, cell-based, flow cytometry, S. cerevisiae, cherry pick set 2; shares compounds with LAP4 TOR yeast; S. cerevisiae AGP1-GFP strain, 3 h; percent response vs DMSO, % at 10 µM; 590 tested, under 10 active; AID 2643, 2010;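 active means over 150 percent of DMSO response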;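 further: median GFP channel fluorescence over all cells without mother daughter split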
s288c autofluor: compound autofluorescence in yeast s288c, dose response, artefact control for yeast TOR pathway GFP screen, s288c strain. 610 tested, under 10 active. S. cerevisiae s288c, 520 nm autofluorescence, flow cytometry, 3 h; hits give high values; zero means same as solvent-only cells. fluorescence change (kMESF span) at 33 µM. shares compounds with LAP4 TOR yeast;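 active means fluorescence span over the dose series, or activity score, above about 33, limit read from the data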
Numbers stand for hits.

What do the screens show for `O=C(O)c1cccc(-n2cccc2/C=C\[N+](=O)[O-])c1`?
CIT2-GFP yeast: inactive; RPL19A TOR yeast: inactive; MEP2 TOR yeast: inactive; LAP4 TOR yeast: inactive; AGP1-GFP MLPCN: inactive

Results for CCCN1CCc2c(sc(NC(=S)NC(=O)c3ccccc3)c2C#N)C1 ?
CIT2-GFP yeast: 157.1; RPL19A TOR yeast: inactive; MEP2 TOR yeast: inactive; LAP4 TOR yeast: inactive; AGP1-GFP MLPCN: inactive; s288c autofluor: inactive

How did C=CCn1c(C)c(C(C)=O)c(N2CCOCC2)nc1=S do in these assays?
CIT2-GFP yeast: inactive; RPL19A TOR yeast: inactive; MEP2 TOR yeast: inactive; LAP4 TOR yeast: inactive; AGP1-GFP MLPCN: inactive; LAP4-GFP pick2: inactive; MEP2-GFP pick2: inactive; RPL19A GFP CP2: inactive; CIT2 GFP CP2: inactive; AGP1-GFP pick2: inactive

How did COc1ccc(/C=C/C(=O)NC(=S)NNC(=O)c2cccnc2)cc1 do in these assays?
CIT2-GFP yeast: inactive; RPL19A TOR yeast: inactive; MEP2 TOR yeast: inactive; LAP4 TOR yeast: inactive; AGP1-GFP MLPCN: inactive

Results for COc1ccc(/C=C/C(=O)C2C(=O)C=C(C)OC2=O)cc1O (stereo unspecified) ?
CIT2-GFP yeast: inactive; RPL19A TOR yeast: inactive; MEP2 TOR yeast: inactive; LAP4 TOR yeast: 185; AGP1-GFP MLPCN: inactive; s288c autofluor: inactive

Results for O=C(Oc1cccc2cccnc12)c1ccc(Br)o1 ?
CIT2-GFP yeast: inactive; RPL19A TOR yeast: inactive; MEP2 TOR yeast: inactive; LAP4 TOR yeast: inactive; AGP1-GFP MLPCN: inactive; LAP4-GFP pick2: inactive; MEP2-GFP pick2: inactive; RPL19A GFP CP2: inactive; CIT2 GFP CP2: inactive; AGP1-GFP pick2: inactive; s288c autofluor: inactive

What do the screens show for `CN(Cc1cnc2nc(N)nc(N)c2n1)c1ccc(C(=O)N[C@@H](CCC(=O)O)C(=O)O)cc1`?
CIT2-GFP yeast: inactive; RPL19A TOR yeast: inactive; MEP2 TOR yeast: inactive; LAP4 TOR yeast: 233; AGP1-GFP MLPCN: inactive; LAP4-GFP pick2: 273; MEP2-GFP pick2: inactive; RPL19A GFP CP2: inactive; CIT2 GFP CP2: inactive; AGP1-GFP pick2: inactive; s288c autofluor: inactive

What do the screens show for `COCCNc1nc(C)cc(-c2cc(C(=O)Nc3ccccc3)on2)n1`?
CIT2-GFP yeast: inactive; RPL19A TOR yeast: inactive; MEP2 TOR yeast: inactive; LAP4 TOR yeast: inactive; AGP1-GFP MLPCN: inactive; LAP4-GFP pick2: inactive; MEP2-GFP pick2: inactive; RPL19A GFP CP2: inactive; CIT2 GFP CP2: inactive; AGP1-GFP pick2: inactive

How did O=[N+]([O-])c1cc(-n2cnnn2)ccc1N1CCC(Cc2ccccc2)CC1 do in these assays?
RPL19A TOR yeast: inactive; MEP2 TOR yeast: inactive; LAP4 TOR yeast: inactive; AGP1-GFP MLPCN: inactive

Results for Oc1ccc(-c2c(-c3ccsc3)sc3ccccc23)cc1 ?
CIT2-GFP yeast: inactive; RPL19A TOR yeast: inactive; MEP2 TOR yeast: inactive; LAP4 TOR yeast: 153; AGP1-GFP MLPCN: inactive; LAP4-GFP pick2: inactive; MEP2-GFP pick2: inactive; RPL19A GFP CP2: inactive; CIT2 GFP CP2: inactive; AGP1-GFP pick2: inactive
